Results filed as inconclusive are left out. A call without a number means that no potency is given here. Calls of active or inactive are those of the source. Calls follow the shape of the dose curve; as a rule, active = well fitted inhibition curve with a large enough effect; inconclusive = small, poorly fitted or top-dose-only effect, or effect the other way; inactive = flat fitted curve, though single readings scatter.
biological target: Ubiquitin carboxyl-terminal hydrolase 2 (Homo sapiens) (UniProt O75604); assay: Confirmation Assay for Inhibitors of Ubiquitin-specific Protease USP2a Using CHOP2 as the Reporter; conditions: USP2 core, Ub-CHOP2 coupled reporter fluorescence; series mostly up to 38.3 µM; also: nearly all actives have a fitted effect of over 55% in size
Method in brief: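 USP2 core (10 nM final) was preincubated with compound for 30 min at RT in Tris-HCl pH 8.0, CaCl2, beta-mercaptoethanol, CHAPS. Ub-CHOP2 and reporter substrate (25 nM final each) were added, and fluorescence (Ex 485/Em 531 nm) was read after 60 min.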
Potency is read from the fitted curve at half-maximal effect.

Sequence of Ubiquitin carboxyl-terminal hydrolase 2 (Homo sapiens) (O75604 whole entry, looked up): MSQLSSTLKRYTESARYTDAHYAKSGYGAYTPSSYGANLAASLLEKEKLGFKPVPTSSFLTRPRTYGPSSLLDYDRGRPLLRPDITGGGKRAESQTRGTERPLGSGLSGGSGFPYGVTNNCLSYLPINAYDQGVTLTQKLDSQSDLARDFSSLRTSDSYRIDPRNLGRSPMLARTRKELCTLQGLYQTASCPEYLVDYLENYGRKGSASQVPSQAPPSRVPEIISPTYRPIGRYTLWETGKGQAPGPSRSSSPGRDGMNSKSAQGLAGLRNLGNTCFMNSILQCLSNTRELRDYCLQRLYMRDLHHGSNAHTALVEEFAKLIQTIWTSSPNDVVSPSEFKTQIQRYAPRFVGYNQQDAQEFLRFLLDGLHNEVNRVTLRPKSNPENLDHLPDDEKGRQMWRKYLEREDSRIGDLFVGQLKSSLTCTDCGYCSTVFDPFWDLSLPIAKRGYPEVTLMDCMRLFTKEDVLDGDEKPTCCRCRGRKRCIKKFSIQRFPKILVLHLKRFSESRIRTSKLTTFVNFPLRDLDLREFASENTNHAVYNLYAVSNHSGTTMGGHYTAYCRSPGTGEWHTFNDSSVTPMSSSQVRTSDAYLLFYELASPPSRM

Structure (SMILES)	Potency
CCOc1cc(/C=C/c2nc3cc(C)c(C)cc3s2)ccc1OCC(=O)N1CCOCC1	inactive
Cc1cc(C)cc(NC(=O)CSc2nc3c(c(=O)[nH]2)CN(Cc2ccc(F)cc2)CC3)c1	inactive
N#Cc1cc(Sc2ccccn2)c(Sc2ccccn2)cc1C#N	inactive
COc1ccc(C(=O)OCC(=O)c2c[nH]c3ccccc23)c(OC)c1	inactive
Cc1c(N=C/C=C2\N(C)c3ccccc3C2(C)C)c(=O)n(-c2ccccc2)n1C	inactive
O=C(Nc1ccncc1)c1ccc(S(=O)(=O)Nc2ccccc2)cc1	14.7 µM (active)
CN(C)c1ccc(/C=C(/NC(=O)c2ccccc2)C(=O)N/N=C/c2ccc([N+](=O)[O-])c(O)c2)cc1	inactive
CC1CCCCC1NC(=O)CSCC(=O)O (stereo not given)	inactive
Cc1cc(C(=O)NCc2ccco2)on1	inactive
O=C(NCC(c1cccnc1)N1CCN(c2ccc(F)cc2)CC1)OCc1ccccc1 (stereo not given)	inactive
COc1ccc(OC)c(Nc2ccc(Nc3cc(OC)ccc3OC)nn2)c1	inactive
CCOc1ccccc1C(=O)N[C@H](C(=O)Nc1ccc(OC)c(S(=O)(=O)N2CCOCC2)c1)C(C)C	inactive
COc1ccc(C(=O)N/C(=C\c2cccs2)C(=O)N2CCN(C)CC2)cc1OC	inactive
COc1ccc(/C=N\NC(=O)c2cc(O)c(O)c(O)c2)cc1COc1ccc(C(=O)OCC(C)C)cc1	14.7 µM (active)
COc1cc(C)c(S(=O)(=O)NCc2ccc3c(c2)OCO3)cc1C	inactive
COc1ccc(O)c(-c2cc(-c3ccc(F)cc3)n[nH]2)c1	inactive
C#CCOCCOCCOCCNc1nc(N2CCN(C(=O)CCCCCCCCCCNC(=O)[C@H]([C@@H](C)CC)n3cc(CCCCCN)nn3)CC2)nc(N2CCN(C(=O)CCCCCCCCCCNC(=O)[C@H](CCCCN)n3cc(CCCC(=O)O)nn3)CC2)n1	13.1 µM (active)
NC1=NC2(CCC(c3ccccc3)CC2)n2c(nc3ccccc32)N1 (stereo not given)	inactive
COC(=O)CC1Oc2ccc(C)cc2NC1=O (stereo not given)	inactive
O=C(O)c1cccc(-n2cccc2/C=C2/NC(=O)N(c3ccc(Cl)cc3)C2=O)c1	9.27 µM (active)

Structure (SMILES)	Potency
O=C(CSc1nc2ccccc2s1)NCCCN1CCOCC1	inactive
Cc1nc2ccccc2c2oc(C(=O)NCCN3CCN(C)CC3)cc12	inactive
CCOC(=O)N1CCN(CC(=O)n2c(C)c(C)c3ccccc32)CC1	inactive
COc1ccc(CC(=O)c2ccccc2C(=O)O)cc1	inactive
NC1=NC(=O)/C(=C/c2cccc(-c3ccc(S(N)(=O)=O)cc3)c2)S1	9.27 µM (active)
COC(=O)c1ccc(NC(=O)CSC2=Nc3ccccc3C3CC=NN23)cc1 (stereo not given)	inactive
CCC1=[N+](CC(=O)c2ccc(Br)cc2)CCn2c(C)ccc21	inactive
Cc1ccc2[nH]c3c(c2c1)CN(C(=O)CN1CCSCC1)CC3	inactive
Cc1ccc(Nc2nc(N)nc(CN3CCN(C(=O)c4ccco4)CC3)n2)cc1Cl	inactive
Nc1c(C(=O)Nc2ccc(Cl)cc2)oc2ccccc12	inactive
CCOc1cccc(NC(=O)/C(C#N)=C\c2cn(CC(=O)O)c3ccccc23)c1	inactive
Cc1ccc(C(=O)COC(=O)CNC(=O)CN2C(=O)c3ccccc3C2=O)cc1	inactive
O=C(c1ccccc1N(Cc1ccccc1)S(=O)(=O)c1ccccc1)N1CCOCC1	inactive
C#CCOCCOCCOCCNc1nc(N2CCN(C(=O)CCCCCCCCCCNC(=O)[C@H](CCCCN)n3cc(CCO)nn3)CC2)nc(N2CCN(C(=O)CCCCCCCCCCNC(=O)[C@H](CCCCN)n3cc(C[C@@H](C)CC)nn3)CC2)n1	8.26 µM (active)
NC(=O)CC(NC(=O)Cc1ccc(Br)cc1)c1ccc(N2CCC(Cc3ccccc3)CC2)c([N+](=O)[O-])c1 (stereo not given)	inactive
CCO[C@H]1OC(C(=O)N2CCCCCCC2)=C[C@@H](c2ccc(C(F)(F)F)cc2)[C@@H]1CCCO	inactive
CC(C)(C)[C@H]1COC(=O)[C@@H](Cc2ccc(F)cc2)C/C=C\C[C@@H](CC(=O)N[C@@H](CO)Cc2ccccc2)C(=O)N1	inactive
COc1ccc(NC(=O)CSc2ncccc2C(=O)OC(C)C)cc1OC	inactive
CCOC(=O)c1[nH]c2ccc(OC)cc2c1NC(=O)CCN1CCCC(C)C1 (stereo not given)	inactive
CCN=C1SC(C(=O)Nc2cccc(OCC)c2)CC(=O)N1CC (stereo not given)	inactive
